Measurements taken from PubChem BioAssay (NCATS).
Inconclusive results are not listed. Calls of active or inactive are those of the source. Unless noted, calls come from the whole dose curve; as a rule, active = well fitted curve in the direction sought with a large enough effect; inconclusive = small, poorly fitted or top-dose-only effect, or another doubt; inactive = no such curve, though single readings can be large; an effect the other way counts as inactive or inconclusive.

How the values were obtained:
[1] = Quantitative High-Throughput drug screen in 47 multiple myeloma cell lines against the NCATS MIPE library collection: OPM1_PLB cell viability assay (AID 1918989); note: nearly all actives have a fitted effect of over 40% in size; note: potency is the fitted concentration of half-maximal effect
Procedure, shortened: (§1)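 Cells were exposed to library compounds for 48 hours, after which ATP was measured by CellTiter-Glo. Signal was taken as median relative luminescence units.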

[2] = Quantitative High-Throughput drug screen in 47 multiple myeloma cell lines against the NCATS MIPE library collection: VP6_DJ cell viability assay (AID 1919867); note: nearly all actives have a fitted effect of over 40% in size; note: potency is the fitted concentration of half-maximal effect
Procedure, shortened: as §1

[3] = Quantitative High-Throughput drug screen in 47 multiple myeloma cell lines against the NCATS MIPE library collection: UTMC2_PLB cell viability assay (AID 1919868); note: nearly all actives have a fitted effect of over 55% in size
Procedure, shortened: as §1

[4] = Quantitative High-Throughput drug screen in 47 multiple myeloma cell lines against the NCATS MIPE library collection: PCM6_Riken cell viability assay (AID 1919870); note: nearly all actives have a fitted effect of over 30% in size; note: potency is the fitted concentration of half-maximal effect
Procedure, shortened: as §1

[5] = Quantitative High-Throughput drug screen in 47 multiple myeloma cell lines against the NCATS MIPE library collection: OPM2_DSMZ cell viability assay (AID 1919872); note: nearly all actives have a fitted effect of over 30% in size
Procedure, shortened: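 Myeloma cell lines, 500 cells per well, exposed to MIPE 4.0 library compounds for 48 h at 37C, 5% CO2. Viability from ATP by CellTiter-Glo luminescence; normalised to DMSO (100%) and media-only (0%) wells.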

[6] = Quantitative High-Throughput drug screen in 47 multiple myeloma cell lines against the NCATS MIPE library collection: KMS11_JCRBsus cell viability assay (AID 1919873); note: nearly all actives have a fitted effect of over 50% in size
Procedure, shortened: as §1

[7] = Quantitative High-Throughput drug screen in 47 multiple myeloma cell lines against the NCATS MIPE library collection: KMS28BM_JCRB cell viability assay (AID 1919874); note: nearly all actives have a fitted effect of over 35% in size
Procedure, shortened: as §1

[8] = qHTS for identification of novel therapeutic agents for treatment of microphthalmiaassociated transcription factor (MiT) renal cell carcinoma (RCC) (AID 1963991); settings: CellTiter-Glo, 48 h, stronger effect = lower value
Procedure, shortened: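 Three TFE3-fusion RCC lines (UOK109, UOK124, UOK145), 500 cells/well in complete medium, were treated with MIPE 4.0 compounds for 48 hours at 37 C. Viability was by CellTiter-Glo luminescence, normalized to DMSO (100%) and empty wells (0%); curves fitted over 11 concentrations.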

[9] = Quantitative High-Throughput drug screen in 47 multiple myeloma cell lines against the NCATS MIPE library collection: U266_ATCC cell viability assay (AID 1919864); note: nearly all actives have a fitted effect of over 35% in size; note: potency is the fitted concentration of half-maximal effect
Procedure, shortened: as §1

[10] = Quantitative High-Throughput drug screen in 47 multiple myeloma cell lines against the NCATS MIPE library collection: RPMI8226_ATCC cell viability assay (AID 1919871); note: nearly all actives have a fitted effect of over 30% in size
Procedure, shortened: as §1

[11] = qHTS drug screen for cell cycle checkpoint inhibitors in PARPi-resistant BRCA-mutant ovarian cancer cell lines. (AID 1963452; calls by dose curve); settings: PEO1/OlaR viability, CellTiter-Glo luminescence, 96 h, stronger effect = lower value
Procedure, shortened: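 PEO1, PEO4 and PEO1/OlaR ovarian cancer cells, 600 per well, exposed 96 h at 37C to a dilution series. Viability read by CellTiter-Glo luminescence, normalized to DMSO and empty wells; activity summarized as Z-AUC.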

[12] = system: 3D7; test: qHTS profiling for inhibitors of Plasmodium falciparum proliferation (AID 504749); note: nearly all actives have a fitted effect of over 60% in size; note: potency is the fitted concentration of half-maximal effect;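 for activity, negative = inhibition: 0% = DMSO vehicle and full inhibition = artemisinin control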; settings: P. falciparum in erythrocytes, SYBR Green DNA, 72 h; series mostly up to 28.7 µM
Procedure, shortened: (§2)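 Each compound contacts P. falciparum-infected red blood cells for 72 h at 37 C; lysis buffer (Tris, EDTA, saponin, Triton X, SYBR Green I) is added and fluorescence measured next morning; values normalized to controls.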

[13] = as above; settings: P. falciparum in erythrocytes, SYBR Green DNA, 72 h
Procedure, shortened: as §2

[14] = system: 7G8; test: as above; settings: P. falciparum in erythrocytes, SYBR Green DNA, 72 h; series mostly up to 28.7 µM
Procedure, shortened: as §2

[15] = Quantitative High-Throughput drug screen in 47 multiple myeloma cell lines against the NCATS MIPE library collection: SKMM1_PLB cell viability assay (AID 1919863); settings: SKMM1 myeloma viability, CellTiter-Glo ATP, 48 h; viability: stronger effect = lower value; note: nearly all actives have a fitted effect of over 35% in size
Procedure, shortened: as §1

[16] = TFE3-RCC UOK109 viability, measured here: UOK109 Z-AUC
[17] = TFE3-RCC viability, measured here: UOK124 Z-AUC
[18] = TFE3-RCC viability, measured here: UOK145 Z-AUC
[19] = measured here: PEO1 parental Z-AUC
[20] = at 28.7 µM (top of the series), parasite line A
[21] = at 28.7 µM (top of the series), parasite line B

COc1cc(OC)c(OC)cc1C=O
Potency [1]: inactive | Potency [2]: inactive | Potency [3]: inactive | Potency [4]: inactive | outcome [5]: inactive | Potency [6]: inactive | outcome [7]: inactive | z-score [8, 16]: 0.0222 | z-score [8, 17]: 0.514 | z-score [8, 18]: 0.092

C[C@](O)(CS(=O)(=O)c1ccc(F)cc1)C(=O)Nc1ccc(C#N)c(C(F)(F)F)c1
Potency [1]: 1.87 µM (active) | Potency [9]: 0.935 µM (active) | Potency [2]: 0.662 µM (active) | Potency [4]: 0.662 µM (active) | Potency [10]: inactive | Potency [6]: inactive | Z-AUC [11]: 0.83 (inactive) | Z-AUC [11, 19]: 0.549 | Z-AUC ([11]; measured here: PEO4 Z-AUC): 0.67 | Potency [12]: inactive

O=C1Nc2ccc(Cl)cc2C(c2ccccc2)=NC1O (configuration not stated)
activity, negative = inhibition [13, 20]: -1.71% (inactive) | activity, negative = inhibition [13, 21]: 3.16% (inactive) | Potency [12]: inactive | Potency [14]: inactive

CN1C(=O)CCS(=O)(=O)C1c1ccc(Cl)cc1 (configuration not stated)
Potency [1]: inactive | viability [15]: 109% (inactive) | Potency [9]: inactive | Potency [2]: inactive | Potency [4]: inactive | outcome [5]: inactive | outcome [7]: inactive | Z-AUC [11]: 1.64 (inactive) | Z-AUC [11, 19]: 1.76 | Z-AUC ([11]; measured here: PEO4 Z-AUC): 1.36 | z-score [8, 16]: 0.949 | z-score [8, 17]: 0.189 | z-score [8, 18]: 0.774 | activity, negative = inhibition [13, 20]: -12.8% (inactive) | activity, negative = inhibition [13, 21]: -22.5% (inactive) | Potency [12]: inactive | Potency [14]: inactive

O=C(Nc1ccc(Br)cc1)c1cc(Br)cc(Br)c1O
activity, negative = inhibition [13, 20]: 6.84% (inactive) | activity, negative = inhibition [13, 21]: 4.1% (inactive) | Potency [12]: inactive | Potency [14]: inactive

Nc1ccc([As](=O)(O)O)cc1
activity, negative = inhibition [13, 20]: -20% (inactive) | activity, negative = inhibition [13, 21]: -5.31% (inactive) | Potency [12]: inactive

COC1CC(=C(c2cccs2)c2cccs2)C[N+](C)(C)C1 (configuration not stated)
Potency ([13]; parasite line A): 3.98 µM (active) | Potency ([13]; parasite line B): 4.47 µM (active) | Potency [12]: 11.2 µM (active) | Potency [14]: 10 µM (active)

CC(C)(C)NCC(O)c1ccccc1Cl (configuration not stated)
activity, negative = inhibition [13, 20]: -1.78% (inactive) | Potency [12]: inactive | Potency [14]: 11.2 µM (active)

COP(=S)(OC)Oc1ccc(SC)c(C)c1
activity, negative = inhibition [13, 20]: 8.16% (inactive) | activity, negative = inhibition [13, 21]: 12.2% (inactive) | Potency [12]: inactive | Potency [14]: inactive

Oc1ccc(Cl)cc1
activity, negative = inhibition [13, 20]: 0.659% (inactive) | activity, negative = inhibition [13, 21]: -12.9% (inactive) | Potency [12]: inactive | Potency [14]: inactive

COP(=S)(OC)SCN1C(=O)c2ccccc2C1=O
activity, negative = inhibition [13, 20]: 6.4% (inactive) | activity, negative = inhibition [13, 21]: 1.71% (inactive) | Potency [12]: inactive | Potency [14]: inactive

CCCCCCCCCC(=O)O[C@H]1CC[C@H]2[C@@H]3CCC4=CC(=O)CC[C@@H]4[C@H]3CC[C@]12C
activity, negative = inhibition [13, 20]: 6.57% (inactive) | activity, negative = inhibition [13, 21]: 11.7% (inactive) | Potency [12]: inactive | Potency [14]: inactive

COc1ccc2c(c1)C13CCCC[C@@H]1C(C2)N(C)CC3 (some centres not stated)
activity, negative = inhibition [13, 20]: 4.6% (inactive) | activity, negative = inhibition [13, 21]: -5.63% (inactive) | Potency [12]: inactive | Potency [14]: 4.47 µM (active)

COc1c2c(cc3c1OCO3)CCN(C)C2
activity, negative = inhibition ([13]; at 12.8 µM (top of the series), parasite line A): 4.79% (inactive) | activity, negative = inhibition ([13]; at 12.8 µM (top of the series), parasite line B): 6.97% (inactive) | Potency [12]: inactive | Potency [14]: inactive

CC(C)NC(C)C
activity, negative = inhibition [13, 20]: 6.47% (inactive) | activity, negative = inhibition [13, 21]: 12.2% (inactive) | Potency [12]: inactive | Potency [14]: inactive

CCC1(c2ccccc2)C(=O)N(COC)C(=O)N(COC)C1=O
activity, negative = inhibition [13, 20]: 4.41% (inactive) | activity, negative = inhibition [13, 21]: 7.29% (inactive) | Potency [12]: inactive | Potency [14]: inactive
